This note sets out measurements from PubChem BioAssay (NCI).

Common to all, as to assay: NCI-60 one-dose screen, 48 h (100 = growth as untreated, 0 = no growth, -100 = all killed)
What all share (conditions): 10 µM unless noted

Test [1] relates to HCT-15 colon.
The test system of test [2] is HT29 colon.
In test [3] the test system is SNB-75 CNS.
For test [4], the system named is U251 CNS.
Test [5] relates to PC-3 prostate.
The subject of test [6] is SK-MEL-5 melanoma.
The subject of test [7] is UACC-62 melanoma.
Test [8] deals with LOX IMVI melanoma.
The test system of test [9] is SK-MEL-28 melanoma.
The subject of test [10] is SK-MEL-2 melanoma.
In test [11] the test system is EKVX NSCLC.
The test system of test [12] is SN12C renal.
For test [13], the system named is UO-31 renal.
Test [14] concerns TK-10 renal.
Test [15] deals with ACHN renal.
Test [16] concerns CAKI-1 renal.
Test [17] has as its system A498 renal.
For test [18], the system named is CCRF-CEM leukemia.
Test [19] deals with MOLT-4 leukemia.
The test system of test [20] is SNB-19 CNS.

Molecules are shown by their SMILES. Compounds without any hit were thinned out: in the full panel of roughly 83,000, 20% have a hit.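 Compound tested at a single concentration for 48 hours in 96-well plates; a percent growth value below 10 was scored as active.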 Values without a mark were called inactive. The source made the active and inactive calls.

Consider `CCOc1ccc(NC(=O)CSc2oc(-c3ccccc3)nc2S(=O)(=O)c2ccc(F)cc2)cc1`, for which the growth in test [1] is 77%; in [2], 73.7%; in test [3] it was 103%; in [4] it was 53.4%; in test [5], 55.7%; in [6] it was 79.7%. Further, the growth is 62.8% in [7]; 74.1% in test [8]; 72.6% in test [9]; 81.4% in test [10]; 82.7% in [11]; 89.4% in [12]. In addition, the growth in [13] was 94.5%; in test [14], 83%; in test [15], 73.7%; in test [16] it was 82.8%; in test [17], 63.7%; in test [18], 79.8%. The growth in test [19] was 63.9%.

With `CCNC(=O)c1[nH]cc(-c2ccccc2)c1-c1cc(OC)c2c(c1OC)OCO2`, the growth in [1] was 103%; in test [2] it was 112%; in [3], 91.4%; in test [4], 103%; in test [5], 93.1%; in test [6], 89.8%. The growth is 92.2% in [7]; 95.1% in [8]; 108% in test [9]; 99.9% in [10]; 96.9% in [11]; 98.7% in test [12]. The growth in test [13] was 76%; in test [14], 106%; in test [15], 99.1%; in [16] it was 74.7%; in [17], 77.1%; in test [18], 101%. Besides, in test [19], the growth is 98.9%.

For the compound `NC(=O)c1c(NC(=O)c2ccccc2)sc2c1CCC(=O)C2`, the growth in test [1] is 12.4%; in test [2] it was 9.53% (active); in test [3], -3.05% (active); in [4], 17.6%; in test [5], 10.1%; in test [6] it was -57.6% (active). Further, the growth in [7] is 10.7%; in [8] it was 17.6%; in test [9], 34.9%; in test [10], 12.7%; in [11], 19.2%; in test [12], 12.2%. In addition, the growth is 0.418% (active) in test [13]; 54.9% in test [14]; 7.58% (active) in test [15]; -8.25% (active) in [16]; 92.3% in test [17]; 5.12% (active) in test [18]. The growth in test [19] was 5.67% (active).

For the compound `Cc1ccccc1Cn1cnc2ccc(-c3cc(NC(=O)c4ccc(NC5CCN(C)CC5)cc4)n[nH]3)cc21`, the growth in test [1] was 102%; in [2], 56.6%; in [3], -11.4% (active); in test [4], 75.9%; in test [5] it was 68.8%; in [6] it was 79.3%. For the same compound, the growth is 73.2% in test [7]; 56.7% in test [8]; 92.2% in [9]; 98.3% in test [10]; 91.9% in [11]; 29.7% in test [12]. Also, the growth in [13] is 89.2%; in [14] it was 105%; in [15] it was 107%; in test [16], 68.6%; in [17], 47.8%; in [18], 72%. The growth in [19] is 43%.

Turning to `COC(=O)/C(CCC=C(C)C)=C1\[C@@H](OC(C)=O)C[C@@]2(C)[C@H]1C[C@@H](O)[C@H]1[C@@]3(C)CC[C@H](NCCN)[C@@H](C)[C@@H]3CC[C@@]12C`, the growth was 55% in [1]; 33.5% in [2]; 73% in [3]; 95.1% in test [20]; 69.1% in [4]; 59.6% in test [5]. Also, the growth in [6] is 88.3%; in test [7], 89.5%; in test [8], 84.5%; in test [9], 89.2%; in [10] it was 92.6%; in test [11], 82.2%. Moreover, the growth in test [12] is 81.2%; in test [14], 101%; in [15] it was 99.6%; in test [16], 88.3%; in test [18], 79.4%; in test [19], -13.2% (active).

In the case of `CN[C@]12CC3(C=CC(=O)C=C3)O[C@@]1(Cc1ccc(OC)cc1)N(C)C(=O)N2`, the growth in [1] was 4.25% (active); in test [2], 7.83% (active); in [3] it was 37.8%; in test [4] it was 10.9%; in [5], 27.6%; in [6], 43%. In addition, the growth in test [7] is -43% (active); in [8], -50% (active); in test [9] it was 18.1%; in test [10], 70.7%; in test [11] it was 96%; in [12], 4.44% (active). Further, the growth was 48.7% in [13]; 24.1% in [14]; -86.3% (active) in [15]; 16% in test [16]; 6.3% (active) in test [18]; 28% in [19].

As for `CC[C@@H](C(=O)[C@@H](C)[C@@H](O)[C@H](C)[C@@H]1O[C@@H]([C@@H](CC)C(=O)NCCc2ccc(F)cc2)CC[C@@H]1C)C1O[C@]2(C=CC(=O)[C@]3(CC[C@@](C)([C@H]4CC[C@](O)(CC)[C@H](C)O4)O3)O2)[C@H](C)C[C@@H]1C` (some centres undefined), the growth in test [1] was 29.1%; in [2], 47.2%; in test [3] it was 20.8%; in test [4] it was 28.4%; in test [5], 8.72% (active); in test [6] it was 24.6%. Moreover, the growth in [7] is 26.7%; in test [8] it was 52.8%; in [9], 58.2%; in test [10] it was 53%; in [11], 29.6%; in test [12], 37.7%. In addition, the growth in test [14] was 16.6%; in [15] it was 9.48% (active); in [16], 14.2%; in [17] it was 34.6%; in [18] it was 40.1%; in test [19], 19.2%.

Turning to `O=[N+]([O-])c1ccc(N/N=C(/C(=N/Nc2ccc([N+](=O)[O-])cc2)c2ccccc2)c2ccccc2)cc1`, the growth in [1] was 16.9%; in test [2], 16.4%; in [3] it was 90.3%; in test [4], 53.4%; in test [5], 82%; in [6], 86.3%. In addition, the growth in test [7] was 78.6%; in test [8] it was 61%; in [9] it was 121%; in test [10] it was 11.2%; in test [11], 94.1%; in [12] it was 81.4%. In addition, the growth in test [13] is 51.8%; in [14] it was 94.4%; in test [15] it was -1.56% (active); in [16] it was 53.7%; in test [17], 101%; in [18], 90.9%. Moreover, the growth in test [19] is 73.9%.
